Active and inactive are the calls of the source. Unless noted, no rule for the calls is given here.
Tests used:
[1] = test system: XIP peptide (Xip251-270) binding; experiment: XIP fragment 251-270 binding compounds – biochemical, small-molecule microarray, fluorescence 635/667 nm, 0.1 µg/mL protein, primary screen (AID 1182); conditions: fluorescent protein binding, 635 nm, higher = more signal, called active from +8 up or from −8 down
XIP peptide (Xip251-270) = experiment: compounds binding XIP fragment 251-270 – biochemical, small-molecule microarray, fluorescence 635/667 nm, 0.5 µg/mL protein, primary screen (AID 1183); conditions: fluorescence 635 nm, higher = more signal
[2] = blood-stage malaria parasite viability loss – strain 3D7, DAPI fluorescence, 100 nL, primary screen (AID 1184);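 also: parasites grown inside human red blood cells in medium with human serum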; conditions: P. falciparum 3D7 growth, 3 d, higher = more signal
[3] = target: Homeobox protein Hox-A13 (Mus musculus) (UniProt Q62424); experiment: disruptors of Hoxa13 oligonucleotide interaction – biochemical, fluorescence polarization, labeled oligonucleotide, primary screen (AID 1185); conditions: Hoxa13:DNA binding, 15 min, higher = more signal, called active from +8 up or from −8 down
Sequence of Homeobox protein Hox-A13 (Mus musculus) (Q62424 whole entry, looked up): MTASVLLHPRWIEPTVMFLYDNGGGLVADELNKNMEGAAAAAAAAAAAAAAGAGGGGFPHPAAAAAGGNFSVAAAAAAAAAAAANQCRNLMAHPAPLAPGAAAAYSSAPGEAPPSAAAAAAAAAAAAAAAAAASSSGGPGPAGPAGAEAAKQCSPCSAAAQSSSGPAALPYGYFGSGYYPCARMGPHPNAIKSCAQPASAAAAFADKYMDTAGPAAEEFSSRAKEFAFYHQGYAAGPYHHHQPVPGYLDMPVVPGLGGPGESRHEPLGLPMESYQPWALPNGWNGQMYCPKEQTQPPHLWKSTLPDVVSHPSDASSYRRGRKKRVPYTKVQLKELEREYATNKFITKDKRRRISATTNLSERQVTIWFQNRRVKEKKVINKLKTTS

[4] = blockers of DNA damage checkpoint Chk1 activation – imaging, HeLa, hydroxyurea, phospho-Chk1 antibody, percent positive cells, primary screen (AID 1186); conditions: hydroxyurea-induced phospho-Chk1 immunofluorescence imaging, higher = more signal
[5] = blockers of DNA damage checkpoint Chk1 activation – imaging, HeLa, hydroxyurea, phospho-Chk1 nuclear intensity, primary screen (AID 1187); conditions: hydroxyurea-induced phospho-Chk1 immunofluorescence imaging, higher = more signal

Q: What does the source list for `COc1ccc([Si](C)(C)[C@H]2[C@H](CCn3cc(CCO)nn3)O[C@@]3(C(=O)N(Cc4ccc(N5CCOC5=O)cc4)c4ccccc43)[C@@H]2C)cc1`?
A: composite z-score [1]: 0.523 (inactive); composite z-score (XIP peptide (Xip251-270)): 0.866; z-score [2]: -2.38; z-score [3]: -4.22 (inactive); z-score [4]: -1.11 (inactive); z-score [5]: -0.744 (inactive)

Q: For `O=C1C2C=CC(C(O)c3ccc(F)cc3)N(Nc3ccccc3)C2C(=O)N1c1ccccc1` (centres undefined), which composite z-score [1] is on record?
A: 0.669 (inactive)

Q: And the composite z-score (XIP peptide (Xip251-270))?
A: -0.168

Q: And the z-score [2]?
A: 0.191

Q: And the z-score [3]?
A: -4.12 (inactive)

Q: And the z-score [4]?
A: -0.125 (inactive)

Q: What about the z-score [5] of the same compound?
A: -0.391 (inactive)

Q: With `CCOC(=O)C1=C[C@@H](C(C)C)N(S(=O)(=O)c2ccc(C)cc2)[C@H]1c1ccc(C(C)C)cc1` as the compound, how does the composite z-score [1] read?
A: 0.306 (inactive)

Q: What about the composite z-score (XIP peptide (Xip251-270)) of the same compound?
A: -0.109

Q: And the z-score [2]?
A: -1.46

Q: What about the z-score [3] of the same compound?
A: -0.549 (inactive)

Q: And the z-score [4]?
A: 0.25 (inactive)

Q: And the z-score [5]?
A: 0.478 (inactive)

Q: Which composite z-score [1] does the source give for `C[C@]1(C(=O)NCc2ccccc2)c2ccccc2C(=O)N(Cc2cc(F)cc(C(F)(F)F)c2)[C@H]1c1ccc(CO)cc1` here?
A: 0.753 (inactive)

Q: And the composite z-score (XIP peptide (Xip251-270))?
A: 0.518

Q: And the z-score [2]?
A: -0.327

Q: What about the z-score [3] of the same compound?
A: -3.43 (inactive)

Q: What about the z-score [4] of the same compound?
A: -0.603 (inactive)

Q: And the z-score [5]?
A: -0.552 (inactive)

Q: Which composite z-score [1] does the source give for `CC(C)C[C@@H]1NC(=O)[C@H]2C[C@@H](C(=O)NCCCCCCNC(=O)CS)[C@@H](c3cccc(OCCO)c3)N2C1=O` here?
A: 0.821 (inactive)

Q: What about the composite z-score (XIP peptide (Xip251-270)) of the same compound?
A: 0.792

Q: And the z-score [2]?
A: -0.0202

Q: And the z-score [3]?
A: -2.77 (inactive)

Q: And the z-score [4]?
A: 0.0162 (inactive)

Q: And the z-score [5]?
A: 0.12 (inactive)

Q: Which results are given for `COCCOC(=O)N1C(=O)[C@@]2(c3cc(C#Cc4ccc(OC)cc4)ccc31)[C@H](C(=O)N1CCN(c3ncccn3)CC1)[C@H]1C(=O)O[C@H](c3ccccc3)[C@H](c3ccccc3)N1[C@@H]2c1ccc(O)cc1`?
A: composite z-score [1]: 0.0853 (inactive); composite z-score (XIP peptide (Xip251-270)): 0.481; z-score [2]: -1.38; z-score [3]: 0.261 (inactive); z-score [4]: -0.0134 (inactive); z-score [5]: -0.454 (inactive)

Q: With `COCCOC(=O)N1C(=O)[C@@]2(c3cc(C#CCNC(N)=O)ccc31)[C@H](c1ccccc1OCCO)N1[C@H](c3ccccc3)[C@H](c3ccccc3)OC(=O)[C@H]1[C@@H]2C(N)=O` as the compound, how does the composite z-score [1] read?
A: -0.0949 (inactive)

Q: And the composite z-score (XIP peptide (Xip251-270))?
A: 0.467

Q: And the z-score [2]?
A: -0.585

Q: And the z-score [3]?
A: -2.6 (inactive)

Q: And the z-score [4]?
A: 0.0842 (inactive)

Q: And the z-score [5]?
A: -0.266 (inactive)

Q: Which results are given for `COCC1=C2[C@@H](CCc3ccccc3)OB(O)C[C@@H]2[C@@H]2C(=O)N(Cc3ccccc3)C(=O)[C@@H]2C1`?
A: composite z-score [1]: -0.653 (inactive); composite z-score (XIP peptide (Xip251-270)): -0.538; z-score [2]: 1.22; z-score [3]: -7.4 (inactive); z-score [4]: 0.141 (inactive); z-score [5]: 0.381 (inactive)

Q: Which composite z-score [1] does the source give for `[N-]=[N+]=Nc1ccccc1[C@@H]1OC(c2ccc(OCCCO)cc2)=N[C@]1(CCS(=O)(=O)c1ccccc1)C(=O)N1CCOCC1` here?
A: 1.12 (inactive)

Q: What about the composite z-score (XIP peptide (Xip251-270)) of the same compound?
A: 0.731

Q: And the z-score [2]?
A: -2.09

Q: What about the z-score [3] of the same compound?
A: -1.96 (inactive)

Q: What about the z-score [4] of the same compound?
A: 0.0445 (inactive)

Q: What about the z-score [5] of the same compound?
A: 0.143 (inactive)

Q: For `COCCOC(=O)N1C(=O)[C@@]2(c3cc(C#CCCO)ccc31)[C@H](c1ccc(O)cc1)N1[C@H](c3ccccc3)[C@H](c3ccccc3)OC(=O)[C@H]1[C@@H]2C(N)=O`, which composite z-score [1] is on record?
A: 0.599 (inactive)

Q: What about the composite z-score (XIP peptide (Xip251-270)) of the same compound?
A: 0.77

Q: And the z-score [2]?
A: -0.662

Q: And the z-score [3]?
A: -5.33 (inactive)

Q: And the z-score [4]?
A: -0.296 (inactive)

Q: And the z-score [5]?
A: -0.841 (inactive)

Q: With `CCOC(=O)C[C@H]1[C@H](OC(=O)c2ccccc2-c2ccccc2)[C@@H](NC(=O)c2ccc3ccccc3c2)c2cc(OCCCO)ccc2N1C(=O)c1ccc2ccccc2n1` as the compound, how does the composite z-score [1] read?
A: 0.157 (inactive)

Q: And the composite z-score (XIP peptide (Xip251-270))?
A: 0.171

Q: What about the z-score [2] of the same compound?
A: -0.34

Q: What about the z-score [3] of the same compound?
A: -2.08 (inactive)

Q: What about the z-score [4] of the same compound?
A: 0.308 (inactive)

Q: What about the z-score [5] of the same compound?
A: -0.334 (inactive)

Q: For `COC(=O)C(CC#Cc1ccc2c(c1)[C@]1(C(=O)N2)[C@H](c2ccc(OCCO)cc2)N2[C@H](c3ccccc3)[C@H](c3ccccc3)OC(=O)[C@H]2[C@@H]1C(=O)NC[C@H](O)c1ccccc1)C(=O)OC`, which composite z-score [1] is on record?
A: 1.14 (inactive)

Q: And the composite z-score (XIP peptide (Xip251-270))?
A: 0.836

Q: And the z-score [2]?
A: -1.79

Q: And the z-score [3]?
A: -0.715 (inactive)

Q: And the z-score [4]?
A: 0.0415 (inactive)

Q: And the z-score [5]?
A: 0.364 (inactive)

Q: With `COC(=O)[C@@]1(Cc2ccc(F)cc2)[C@H]2c3cc(C(=O)N4CCCC4)n(Cc4cccc5ccccc45)c3C[C@H]2CN1C(=O)c1ccccc1` as the compound, how does the composite z-score [1] read?
A: 0.702 (inactive)

Q: And the composite z-score (XIP peptide (Xip251-270))?
A: 0.0322

Q: What about the z-score [2] of the same compound?
A: -1.74

Q: And the z-score [3]?
A: -4.87 (inactive)

Q: And the z-score [4]?
A: -0.704 (inactive)

Q: And the z-score [5]?
A: -0.576 (inactive)

Q: Which composite z-score [1] does the source give for `COC(=O)[C@@]1(Cc2ccc(OC)cc2)[C@H]2c3cc(C(=O)N4CCCC4)n(Cc4ccccn4)c3C[C@H]2CN1C(=O)c1ccccc1` here?
A: -0.22 (inactive)

Q: What about the composite z-score (XIP peptide (Xip251-270)) of the same compound?
A: 0.329

Q: And the z-score [2]?
A: -1.43

Q: And the z-score [3]?
A: -5.86 (inactive)

Q: And the z-score [4]?
A: 0.613 (inactive)

Q: And the z-score [5]?
A: 0.451 (inactive)
